In PubChem BioAssay (NCI):
The panel holds about 83,000 compounds, 20% with a hit somewhere; the sample as a whole holds those more often.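 Assay: single dose, 48 h. Readout: percent growth (0 = no net growth; negative = cell death). Active: <10.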 Values without a mark were called inactive. Calls of active or inactive are those of the source.

What follows are compounds tested on HL-60(TB) leukemia (assay: NCI-60 one-dose screen, 48 h (100 = growth as untreated, 0 = no growth, -100 = all killed)). Details: 10 µM unless noted.
In the case of CC(C)(C)CC(N)=O, the growth is reported as 120%.
OC(CCN1CCCCC1)(c1ccccc1)c1ccccc1 showed a growth of 130%.
For O=c1ccn2c(n1)OC1CC2OC1COC(c1ccccc1)(c1ccccc1)c1ccccc1 (stereo not given), the growth was 89.2% [100 µM].
In the case of Cc1nnc(-c2ccc3c(c2)nc(/C=C/c2ccccc2)n3C2CCCCC2)o1, the growth is reported as 65.3%.
COc1cc2c(/C=C3/C(=O)Nc4ccc(O)cc43)c(Cl)n(Cc3cc(OC)c(OC)c(OC)c3)c2cc1C was tested, and the growth was -33.7% (active).
Work on COc1ccc(-c2ccc(-c3ccc(C(=N)N)cn3)s2)cc1OC yielded a growth of 94.9%.
C/C(CCC(=O)O)=N/Nc1ccc([N+](=O)[O-])cc1 was tested, and the growth was 31.9%.
In the case of O=C1Nc2cc(-c3ccc(NC(=O)c4ccccc4)cc3)ccc2/C1=C/c1ccc[nH]1, the growth is reported as 99.2%.
In the case of CN(C)c1ccc(C#Cc2c(F)cccc2Cl)cc1, the growth is reported as 79%.
Work on O=C1NCC(c2cc3ccccc3[nH]c2=O)Nc2ccccc21 (stereo not given) yielded a growth of 95.7%.
Cc1ccc(-c2csc(NC(=O)N3CCN(c4cc5c(cc4F)c(=O)c(C(=O)O)cn5C4CC4)CC3)n2)cc1 was tested, and the growth was -15.5% (active).
Work on N#C/C(=C\c1ccc(-c2cccc(C(F)(F)F)c2)o1)c1nc(-c2ccco2)cs1 yielded a growth of 101%.
With CN1C(N2CCN(S(=O)(=O)c3ccccc3)CC2)=NS(=O)(=O)c2ccccc21 the growth was 116%.
With COc1cc(Nc2cn[nH]c2-c2ccc(Cl)cc2)cc(OC)c1OC the growth was 14.6%.
In the case of CCCCC[n+]1ccc(SCC(=O)N(C)c2ccc(Oc3ccccc3)cc2)c2ccccc21, the growth is reported as 3.74% (active).
Compound Brc1ccccc1Cn1c(-c2cncs2)nc2ccccc21 has a growth of 79.1%.
CCOc1ccccc1NC(=O)CCC(=O)OC showed a growth of 78.7%.
In the case of OC(CBr)c1ccnc2ccccc12 (stereo not given), the growth is reported as 100%.
For Cc1ccc(N(CSc2ccc(Cl)cc2)CSc2ccc(Cl)cc2)cc1, the growth was -46.7% (active).
Cn1ncc2cc3c(Nc4ccc(Cl)cc4)cccc3nc21 was tested, and the growth was 95.1%.
Work on N=C(N)c1ccc(OCCSCCOc2ccc(C(=N)N)cc2)cc1 yielded a growth of 77.9%.
In the case of C(=C\c1ccncc1)/c1ccncc1, the growth is reported as 105%.
With CCN(CC)CCNC(=O)C(F)(F)C(F)(F)C(F)(F)F the growth was 108%.
Oc1cc2ccccc2c(-c2c(O)c(O)cc3ccccc23)c1O was tested, and the growth was 19.8%.
Work on O=c1ccc(N=Nc2ccccc2)ccc1Cl yielded a growth of 42.8%.
CC(NC(=O)Oc1cccc2ccccc12)c1ccccc1 (stereo not given) was tested, and the growth was 44.8%.
COc1ccc(NC(=O)CSc2nc3ccccc3c(=O)n2-c2ccccc2C(F)(F)F)c(OC)c1OC showed a growth of 103%.
O=C(O)c1cccc(S(=O)(=O)c2ccccc2)c1 showed a growth of 92%.
For C=C[C@H]1C[C@@H]2C[C@@H]3[C@H]4C/C=C\C(=O)NCCCC5NC(=O)C(=C(O)/C=C/[C@@H]4CC(=O)[C@H]3[C@@H]2[C@H]1C)C5=O (stereo not given in full), the growth was -76.5% (active).
CC/C=C/C/C=C/C/C=C/C/C=C/C/C=C/C/C=C/CCC(=O)Nc1ccn([C@@H]2O[C@H](CO)[C@@H](O)C2(F)F)c(=O)n1 was tested, and the growth was -16.1% (active).
CCCCCCCCCCN=C(c1ccc(N(C)C)cc1)c1ccc(N(C)C)cc1 was tested, and the growth was 11.2%.
COc1ncnc2c1ncn2C/C(Br)=C(\Br)CCl gave a growth of 47.1%.
COc1cc(C(=O)N2CCN(c3cc4c(cc3F)c(=O)c(C(=O)NO)cn4C3CC3)CC2)cc(OC)c1OC showed a growth of 101%.
For COc1cc(C(=O)O/N=C(\N)Cc2cccc3ccccc23)cc(OC)c1OC, the growth was -37.4% (active).
For Fc1ccc(Nc2nc(Nc3ccc(-c4nc5ccccc5[nH]4)cc3)nc(N3CCCC3)n2)cc1, the growth was 5.97% (active).
For Cc1cn2c(/C=C3/C(=O)Nc4c3ccc3ccccc43)c(C(F)(F)F)nc2s1, the growth was 1.47% (active).
C#COc1cccc(Nc2ncnc3cc(NC(=O)[C@@H](C)Cl)ccc23)c1 was tested, and the growth was 10.9% [6.25 µM].
With COc1ccc(/C=N/Nc2cc(=O)[nH]c3ccc(Cl)cc23)cc1 the growth was 45.3%.
Work on CCOc1ccc(-c2nc3ccc(-c4nc5ccc(N6CCN(C)CC6)cc5[nH]4)cc3[nH]2)cc1OCC yielded a growth of 24.8%.
Work on Cc1[nH]c(C(=O)Nc2ccc(C(N)=O)cc2OC(C)C)c(Cl)c1Cl yielded a growth of 97.1%.
